Bioassay records (PubChem)
An excerpt weighted towards active compounds, which were near 2.3% of everything screened.
Pol eta inh – blocks human DNA polymerase eta activity; Q9Y253; recombinant Pol eta, fluorescent DNA replication assay; Potency, µM (top dose mostly 114 µM), actives largely listed as inhibitors; actives 1.2% (n = 390,000); AID 588591
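Pol eta (10 nM) was preincubated with compounds for 15 min at room temperature, after which fluorescent replication substrate (50 nM final) was added to start the reaction. Fluorescence was read kinetically at 0 and 10 min.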
Pol kappa inh – DNA polymerase kappa (human) inhibition. purified Pol kappa, fluorescent DNA synthesis assay, 10 min. Q9UBT6. actives 0.53% (n = 400,000). Potency, µM (titrated, usually from 107 µM), actives largely listed as inhibitors
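50 nM final substrate added after 15 min RT preincubation of 10 nM Pol kappa with compound; fluorescence read at 0 and 10 min.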
POLB inh – blocks human DNA polymerase beta activity. P06746. Pol beta primer extension/strand displacement, fluorescence kinetic. Potency, µM (titrated, usually from 114 µM), actives largely listed as inhibitors. actives 1.3% (n = 340,000)
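Preincubation: enzyme (10 nM) with compound, 15 min, RT. Reaction: substrate added to 50 nM final. Reads: 0 and 10 min. Analysis: normalized, Hill fit.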
WRN inhibitor – blocks human WRN helicase; WRN helicase unwinding, fluorescent forked duplex, kinetic; Potency, µM (doses to about 114 µM), usual class: inhibitors; actives 0.46% (n = 360,000); also: nearly all actives have a fitted effect of over 55% in size
Target sequence (Q14191 whole entry, looked up): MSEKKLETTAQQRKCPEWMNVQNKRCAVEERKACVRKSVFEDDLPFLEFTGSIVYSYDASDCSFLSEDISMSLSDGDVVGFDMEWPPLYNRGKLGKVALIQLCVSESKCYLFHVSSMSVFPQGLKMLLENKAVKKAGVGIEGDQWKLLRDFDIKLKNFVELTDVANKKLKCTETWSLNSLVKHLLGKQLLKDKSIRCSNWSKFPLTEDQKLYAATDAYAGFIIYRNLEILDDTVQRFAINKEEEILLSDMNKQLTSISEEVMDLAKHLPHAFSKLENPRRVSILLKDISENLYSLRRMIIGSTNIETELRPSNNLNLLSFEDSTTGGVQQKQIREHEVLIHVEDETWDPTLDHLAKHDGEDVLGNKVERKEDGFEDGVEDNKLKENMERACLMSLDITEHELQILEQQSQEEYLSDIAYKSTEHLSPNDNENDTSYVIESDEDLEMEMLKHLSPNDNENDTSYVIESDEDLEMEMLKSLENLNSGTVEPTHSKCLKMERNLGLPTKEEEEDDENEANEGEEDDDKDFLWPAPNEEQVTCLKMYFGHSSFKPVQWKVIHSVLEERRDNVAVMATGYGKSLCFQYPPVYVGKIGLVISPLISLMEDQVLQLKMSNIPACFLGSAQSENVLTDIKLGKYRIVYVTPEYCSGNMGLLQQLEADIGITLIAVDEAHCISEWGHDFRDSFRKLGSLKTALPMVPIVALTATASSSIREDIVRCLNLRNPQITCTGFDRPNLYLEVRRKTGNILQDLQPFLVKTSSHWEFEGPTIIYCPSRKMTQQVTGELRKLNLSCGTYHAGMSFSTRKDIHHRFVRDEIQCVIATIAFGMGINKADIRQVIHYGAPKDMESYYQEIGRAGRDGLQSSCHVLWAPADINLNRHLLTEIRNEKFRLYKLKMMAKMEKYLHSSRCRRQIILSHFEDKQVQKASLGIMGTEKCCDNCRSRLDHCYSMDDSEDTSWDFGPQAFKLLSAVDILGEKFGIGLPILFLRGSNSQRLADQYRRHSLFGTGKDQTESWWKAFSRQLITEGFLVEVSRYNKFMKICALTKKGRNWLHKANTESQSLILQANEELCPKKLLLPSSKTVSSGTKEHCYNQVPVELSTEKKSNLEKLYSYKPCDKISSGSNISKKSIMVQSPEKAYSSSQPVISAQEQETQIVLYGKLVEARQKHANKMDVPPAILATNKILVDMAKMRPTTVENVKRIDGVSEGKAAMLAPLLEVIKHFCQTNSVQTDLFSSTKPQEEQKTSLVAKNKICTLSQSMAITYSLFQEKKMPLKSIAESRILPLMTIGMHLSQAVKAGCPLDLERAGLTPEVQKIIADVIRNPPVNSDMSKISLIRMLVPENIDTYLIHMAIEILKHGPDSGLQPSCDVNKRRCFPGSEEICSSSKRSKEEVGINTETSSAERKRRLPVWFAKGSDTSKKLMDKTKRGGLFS
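Kinetic red-fluorescence monitoring (525/598 nm) tracks WRN helicase activity after 100 nM fluorophore-quencher forked duplex and 2 mM ATP are added to 20 nM enzyme pretreated 15 min at room temperature with compound.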
POLI inh – DNA polymerase iota (human) inhibition; Q9UNA4; actives 1% (n = 390,000); Potency, µM (top dose mostly 115 µM), usual class: inhibitors; Pol iota fluorescent replication assay, 10 min
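Pol iota at 10 nM preincubated 15 min with compounds at room temperature; reaction started with fluorescent substrate, 50 nM final. Fluorescence read kinetically at 0 and 10 min; buffer-only wells as negative control.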
Large screens that a line does not name were inactive. Calls follow the shape of the dose curve; as a rule, active = well fitted curve in the direction sought with a large enough effect; inconclusive = small, poorly fitted or top-dose-only effect, or another doubt; inactive = no such curve, though single readings can be large; an effect the other way counts as inactive or inconclusive.

Nc1nonc1-c1nc2ccccc2n1CC(=O)N/N=C/c1ccc(-c2ccccc2C(=O)O)o1	Pol eta inh 31.6µM, Pol kappa inh inconclusive, POLB inh 15.8µM, POLI inh inconclusive
CC1=CC(=O)C(C(C)C)=C/C1=C(\c1cc(C(C)C)c(OP(=O)(O)O)cc1C)c1ccccc1C(=O)O	Pol eta inh 79.4µM, POLB inh 50.1µM
NC(=O)c1ccc(NC(=O)Cc2cccs2)cc1	Pol eta inh 50.1µM, Pol kappa inh inconclusive, POLB inh 39.8µM, POLI inh inconclusive
CCn1cc(S(=O)(=O)c2cccc(Cl)c2)c(=O)c2cc(F)c(N3CCN(C)CC3)cc21	none (no result: WRN inhibitor)
COc1cccc(/C=C(/C#N)c2ccc(F)cc2)c1OCc1cccc(C(=O)O)c1	Pol eta inh inconclusive, POLB inh 39.8µM, POLI inh inconclusive
CCOc1cc(/C=N/N=C2/NC(=O)C(CC(=O)O)S2)ccc1OCc1ccccc1Cl (stereo unspecified)	Pol eta inh inconclusive, POLB inh 28µM
O=C(O)c1cc(N=Nc2ccc(-c3ccc(N=Nc4ccc(O)c(C(=O)O)c4)cc3)cc2)ccc1O	Pol kappa inh 6µM (no result: Pol eta inh, POLB inh, WRN inhibitor, POLI inh)
O=C(Cc1ccccc1)Nc1ccc2oc(-c3ccncc3)nc2c1	Pol eta inh inconclusive, POLB inh 22µM, POLI inh inconclusive
Cc1ccc(C(=O)Oc2cc(-c3ccc4c(c3)OCO4)cc(=O)c3c(C)oc(C)c23)cc1	Pol eta inh 79.4µM, POLI inh inconclusive (no result: WRN inhibitor)
CCN(CC(=O)Nc1ccc(OC)cc1)C(=O)Cc1cccs1	Pol eta inh 56.2µM, Pol kappa inh inconclusive, WRN inhibitor inconclusive, POLI inh 31.6µM (no result: POLB inh)
Cc1cc(/C=C(\C#N)c2nc3ccccc3[nH]2)c(C)n1C	Pol eta inh inconclusive, POLB inh 40µM, POLI inh inconclusive
O=C(NN=Cc1ccc(F)cc1)c1ccccc1NS(=O)(=O)c1cccs1	none (no result: POLB inh)
N#C/C(=C/c1cccn1-c1cccc(C(=O)O)c1)c1ccc(F)cc1	Pol eta inh 25.1µM, Pol kappa inh inconclusive, POLB inh 31.6µM, POLI inh 25.1µM
O=C(CC1CCCC1)NNC(=O)c1ccccc1O	none (no result: Pol kappa inh, POLB inh, POLI inh)
CN(C)Cc1cc(C(C)(C)C)cc(C(C)(C)C)c1O	none
O=S(=O)(NCCCCNS(=O)(=O)c1cccc2cccnc12)c1cccc2cccnc12	none (no result: Pol eta inh, POLB inh, WRN inhibitor)
O=c1cc(-c2ccccc2)nc2c(-c3ccccc3)c(C(F)(F)F)[nH]n12	Pol eta inh inconclusive, POLB inh 79µM
CC1=C(C#N)C(=O)N(C2CCS(=O)(=O)C2)C(=O)/C1=C\c1ccc(C)o1 (stereo unspecified)	POLB inh 12.6µM (no result: Pol eta inh, Pol kappa inh, WRN inhibitor, POLI inh)
Cc1ccccc1NC(=O)CN1CCOCC1	none
COc1cc(/C=C2\C(=O)N(c3ccccc3)N=C2C)ccc1Oc1ccc([N+](=O)[O-])cc1[N+](=O)[O-]	Pol eta inh inconclusive, POLI inh 2µM
N#Cc1c(-c2ccc(F)cc2)cc(-c2ccccc2)nc1SCC(=O)NCC(=O)O	POLB inh 44.7µM, POLI inh inconclusive
COc1cccc(NC(=O)CN(C)CC(=O)NCc2ccco2)c1	none (no result: POLB inh)
O=C1CN(C(=O)COC(=O)c2cccs2)c2ccccc2N1	none (no result: POLB inh)
CCOc1ccc(C(=O)c2ccccc2C(=O)O)cc1OCC	none
COC1=CC(=O)c2ccccc2C1=O	Pol eta inh inconclusive, POLI inh 14µM (no result: POLB inh)
CC(=O)c1cccc(S(=O)(=O)N2CCC(C(=O)OC3CCOC3=O)CC2)c1 (stereo unspecified)	Pol eta inh 45µM, POLI inh inconclusive (no result: POLB inh)
Cc1ccc(S(=O)(=O)NN2C(=O)/C(=C/c3ccc(F)cc3)SC2=S)cc1	Pol eta inh inconclusive, WRN inhibitor inconclusive
CCCN1CNc2c(c(=O)[nH]c(=S)n2CCc2c(OC)cccc2OC)C1	none (no result: Pol eta inh, POLB inh, WRN inhibitor)
CCCCCCCCOc1ccccc1C(=O)Nc1ccc(C(=O)OCC[N+](C)(CC)CC)cc1	none (no result: Pol eta inh, POLB inh, WRN inhibitor, POLI inh)
Cc1ccc(OCC(=O)Nc2cc(C(=O)O)cc(C(=O)O)c2)cc1C	WRN inhibitor 79.4µM
Cc1ccc(-n2c(C)cc(C(=O)OCC(=O)N3CCOCC3)c2C)cc1	none (no result: POLB inh)
O=C(Nc1ccc2oc(-c3ccc(Cl)c(Cl)c3)nc2c1)c1ncn[nH]1	Pol eta inh inconclusive, Pol kappa inh inconclusive, POLB inh 11µM, POLI inh inconclusive
OC(C[n+]1cccc(Br)c1)c1ccccc1 (stereo unspecified)	none (no result: Pol eta inh, POLB inh, WRN inhibitor)
O=C(Nc1cccc(S(=O)(=O)N2CCOCC2)c1)c1ccc2ccccc2n1	none
Nc1nnc(SCC(=O)Nc2cccc(F)c2)s1	none (no result: WRN inhibitor)
CCOc1cc(/C=C(\C#N)C(=O)Nc2cccc(C(=O)O)c2)cc(Br)c1OC(=O)c1ccc(OC)cc1	Pol eta inh 79.4µM, Pol kappa inh inconclusive, POLB inh 15.8µM, WRN inhibitor inconclusive, POLI inh inconclusive
CCN1/C(=C/c2cc[n+](C)cc2)C=Cc2cc(C)ccc21	Pol eta inh inconclusive, POLB inh 22.4µM, POLI inh inconclusive
CC(C)(C)n1ncc2c(=O)n(Cc3ccccc3F)cnc21	none (no result: Pol eta inh, POLB inh, WRN inhibitor)
COc1ccc([N+](=O)[O-])cc1NC(=O)CS(=O)(=O)c1ccc(C)cc1	none
O=C(NCc1ccccc1)[C@]1(C(F)(F)F)C[C@H](CCCO)CCCO1	none (no result: Pol eta inh, POLB inh, WRN inhibitor)
Cc1ccc(NC(=O)NNC(=O)c2cc3ccccc3cc2O)cc1C	POLB inh inconclusive, POLI inh inconclusive
C[C@@]12C=Cc3occc3[C@H]1CC[C@@]13C[C@@H](CC[C@H]12)[C@@](O)(CO)C3	none (no result: Pol eta inh, POLB inh, WRN inhibitor, POLI inh)
Cc1ccc(NC(=O)CSc2nc3nc(C)cc(C)c3c(=O)[nH]2)cc1	Pol eta inh inconclusive, POLB inh 44.7µM
CC(CNC(=O)c1ccc(CSc2nc3ccncc3n2Cc2cccc(F)c2)cc1)c1ccccc1 (stereo unspecified)	none (no result: WRN inhibitor)
Cc1ccc(CNc2ccc3nnc(-c4ccccc4)n3n2)cc1	Pol eta inh inconclusive, POLB inh 56µM
Cc1ccc(NC(=O)NC(=O)N(C(C)C)S(=O)(=O)c2ccc(C)cc2)cc1	POLB inh 89.1µM
Cc1cc(C)c2c(=O)[nH]c(SCC(=O)Nc3ccccc3)nc2n1	none
COc1cccc(-c2nc3c(c(SCC(=O)N4CCOCC4)n2)Cc2c(CO)cnc(C)c2O3)c1	POLI inh 79.4µM
Cc1ccc(-c2noc(-c3nnn(CC(=O)Nc4cc(C)cc(C)c4)c3N)n2)cc1	none (no result: Pol eta inh, WRN inhibitor)
C#CCOCCOCCOCCNc1nc(N2CCN(C(=O)[C@H](Cc3ccc(O)cc3)n3cc([C@@H](N)CC(C)C)nn3)CC2)nc(N2CCN(C(=O)[C@H](Cc3cc4ccccc4[nH]3)n3cc([C@@H](N)CC(C)C)nn3)CC2)n1	POLB inh 35.5µM, WRN inhibitor inconclusive, POLI inh inconclusive
COc1ccc(/C=C2/SC(=S)N(NS(=O)(=O)c3ccc(C)cc3)C2=O)cc1	Pol eta inh 79µM, POLB inh inconclusive, POLI inh inconclusive
CNc1ccc(Br)cc(C(=O)/C=C/c2cccc(OC)c2)c1=O	Pol eta inh 16µM, Pol kappa inh inconclusive, POLI inh inconclusive
CCCCOc1ccc(C(=O)NCc2nnnn2-c2ccc(C)c(C)c2)cc1	none (no result: WRN inhibitor)
COc1ccc(-n2c(C)cc(/C=C3\SC(=S)NC3=O)c2C)cc1	Pol eta inh inconclusive
